Measurements as given in PubChem BioAssay.
Inconclusive results are not listed. Activity calls are given as the source filed them.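 How the source made its calls, unless noted: active means RAM network inhibition above 8.4% in each of two replicates, 3 SD over the compound average; inconclusive means above 8.4% inhibition in only one replicate; inactive means 8.4% inhibition or less in each replicate.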

Key:
[1] = reducers of endogenous Her2 protein level, primary screen, SKBR3 breast tumor cells, AlphaScreen, ATP viability (AID 461;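 active means Her2 level under about 52% in both replicate screens, with viability over 70% of control, limit read from the data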;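 on Her2 level: lower value means less Her2 protein in the cells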;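 on viability: percent of carrier control wells set as 100% viability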); conditions: 18-24 h, measured here: SKBR3 viability, ATP luminescence, at 10 µM
[2] = target: Receptor tyrosine-protein kinase erbB-2 (Homo sapiens) (UniProt P04626); test: as above; conditions: 18-24 h, at 10 µM, stronger effect = lower value
Receptor tyrosine-protein kinase erbB-2 (Homo sapiens), sequence (P04626 whole entry, looked up): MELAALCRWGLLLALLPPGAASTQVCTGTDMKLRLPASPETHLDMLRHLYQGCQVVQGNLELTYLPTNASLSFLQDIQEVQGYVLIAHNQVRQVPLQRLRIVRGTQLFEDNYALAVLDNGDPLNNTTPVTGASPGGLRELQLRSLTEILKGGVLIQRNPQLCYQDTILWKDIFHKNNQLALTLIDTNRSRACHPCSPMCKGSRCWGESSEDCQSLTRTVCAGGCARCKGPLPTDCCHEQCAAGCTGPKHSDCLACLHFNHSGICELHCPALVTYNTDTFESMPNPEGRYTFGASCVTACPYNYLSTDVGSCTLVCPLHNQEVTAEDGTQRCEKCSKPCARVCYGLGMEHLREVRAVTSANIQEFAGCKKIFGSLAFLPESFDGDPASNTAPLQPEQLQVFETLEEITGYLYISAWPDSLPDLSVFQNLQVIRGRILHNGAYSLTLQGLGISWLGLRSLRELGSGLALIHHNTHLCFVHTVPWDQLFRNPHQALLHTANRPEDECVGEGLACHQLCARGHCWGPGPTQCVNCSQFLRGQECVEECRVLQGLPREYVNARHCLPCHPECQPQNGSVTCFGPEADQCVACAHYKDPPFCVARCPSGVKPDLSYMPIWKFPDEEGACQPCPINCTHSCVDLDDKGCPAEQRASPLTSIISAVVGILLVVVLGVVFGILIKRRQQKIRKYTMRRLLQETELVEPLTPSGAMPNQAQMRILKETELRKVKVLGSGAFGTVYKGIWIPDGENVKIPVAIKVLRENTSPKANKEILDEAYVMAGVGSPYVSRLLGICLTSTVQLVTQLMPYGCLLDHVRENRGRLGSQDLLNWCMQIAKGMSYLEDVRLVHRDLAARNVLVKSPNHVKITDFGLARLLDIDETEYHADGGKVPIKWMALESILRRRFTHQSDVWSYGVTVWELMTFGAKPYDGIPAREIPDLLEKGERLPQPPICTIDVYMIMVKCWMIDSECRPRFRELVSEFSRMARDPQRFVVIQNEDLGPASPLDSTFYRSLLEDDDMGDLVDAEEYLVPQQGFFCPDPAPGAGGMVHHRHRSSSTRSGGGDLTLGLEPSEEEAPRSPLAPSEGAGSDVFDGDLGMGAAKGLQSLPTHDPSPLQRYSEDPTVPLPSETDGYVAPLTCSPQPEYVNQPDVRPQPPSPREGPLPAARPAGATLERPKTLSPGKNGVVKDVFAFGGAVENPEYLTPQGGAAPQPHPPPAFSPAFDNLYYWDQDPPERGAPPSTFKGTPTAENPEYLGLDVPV

[3] = SK-BR-3 cell growth inhibitors, pilot screen, 24 h, human (AID 572;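 active means viability at or below 10% of carrier control in both of two separate runs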;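 further: compound exposure lasted between 18 and 24 h rather than exactly 24 h; 100% = carrier-treated control wells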); conditions: SK-BR-3 viability, CellTiter-Glo luminescence, at 10 µM, stronger effect = lower value
[4] = HUVEC growth inhibition – cell-based, human, primary screen (AID 575;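 active means viability at or below 30% in both replicate assays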;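 further: 100% = median of untreated cell wells with 0.1% DMSO on each plate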); conditions: HUVEC proliferation, CellTiter-Glo luminescence, 72 h; at 10 µM; stronger effect = lower value
[5] = growth inhibitors of H69AR lung tumor, primary screen, human, duplicate replicates (AID 580;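 active means viability at or under a set limit in both replicates, limit being median viability minus 3 SD, cut at about 48% in these data, passing the limit was not always enough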;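 further: 100% = mean luminescence of untreated wells and 0% = no signal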); conditions: H69AR lung tumor cells viability, ATP luminescence, 72 h; at 10 µM; stronger effect = lower value
[6] = reversal of MRP1-mediated doxorubicin resistance, pilot screen, H69AR cells, doxorubicin co-treatment (AID 601;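 active means viability loss from added drug above about 55%, and viability with drug at most 40%, in both replicates, limit read from the data, passing the limit was not always enough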); conditions: CellTiter-Glo, 72 h, at 10 µM; for differential viability (reversal): stronger effect = higher value
[7] = 384-well plate pilot, post-Golgi transport modulator project, inhibition of yeast transport mutant growth (AID 636; in the data active means inhibition above about 31%); conditions: absorbance 615 nm, about 18 h, stronger effect = higher value
[8] = growth suppression of yeast trafficking mutant, preliminary HTS, modulators of trafficking downstream of Golgi apparatus project, 1536-format plate, OD 615 nm (AID 637; in the data active means inhibition above about 30%); conditions: yeast transport mutant growth, absorbance 615 nm, 18 h; stronger effect = higher value
[9] = OD615 S. cerevisiae growth inhibition, permissive medium, pilot counter-assay, permissive growth control for S. cerevisiae lifespan shortening project (AID 705;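 active means growth inhibition above 25% in both replicates, a cutoff set 3 SD above the mean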); conditions: OD615, 24 h, at 10 µM, stronger effect = higher value
[10] = Restrictive medium S. cerevisiae growth inhibition, OD615, pilot screen of yeast lifespan reduction project, restrictive growth control (AID 706;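 active means growth inhibition above a set limit, 3 SD over mean compound inhibition, in both replicates, cut at about 43% in these data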;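 further: modified DeaD lifespan yeast strain shifted to restrictive glucose medium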); conditions: OD615, 48 h, at 10 µM, stronger effect = higher value
[11] = viability gain of MRP-1-high H69AR cells under doxorubicin, pilot screen, MRP-1 activator project, CellTiter-Glo, duplicate (AID 807;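 active means viability increase at or above a cutoff of the median across tested compounds plus 3 SD, cut at about 8.5% in these data, passing the limit was not always enough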;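 further: compound pretreatment 18-22 h then 72 h combined with doxorubicin; 0% = doxorubicin alone and 100% = vehicle without doxorubicin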); conditions: H69AR viability with doxorubicin, CellTiter-Glo luminescence; at 10 µM; stronger effect = higher value
[12] = growth suppression of beta-catenin knockout HCT116, pilot screen, human colon tumor cells (AID 823;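 active means cell viability at or below a set limit in both duplicate runs, the limit being the all-compound median minus 4 SD, cut at about 23% in these data, passing the limit was not always enough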;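 further: 0% = wells killed by 20 µM Hyamine and 100% = untreated DMSO cell wells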); conditions: CellTiter-Glo, 60 h, at 10 µM, stronger effect = lower value
[13] = growth suppression of PTEN-deleted HCT116, pilot screen, cell-based, HCT116 clonal line, CellTiter-Glo (AID 824;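 active means viability at or below 27.92% in each of two runs, the all-compound median minus 4 SD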;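 further: 0% = 20 µM Hyamine control and 100% = vehicle cell control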); conditions: 60 h, at 10 µM, stronger effect = lower value
[14] = inhibitors of the yeast RAM network, pilot screen, dse1pr::URA3 reporter, 5-FOA selection (AID 869;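 active means inhibition over a set limit, the all-compound mean plus 3 SD, in both replicate runs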;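 further: 0% = DMSO wells with no growth and 100% = 10 µM 1-NA-PP1 with full growth; RAM network block rescues cells from 5-FOA so hits raise OD615 growth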); conditions: S. cerevisiae dse1pr::URA3 5-FOA growth, OD615, 2 d; at 10 µM; stronger effect = higher value; strain carries analog-sensitive mutant Cbk1 kinase
[15] = RAM signaling pathway blockade in yeast – S. cerevisiae, Pdr1DBD-CYC8 efflux-inhibited sensitized strain, primary screen (AID 1298);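 further: 0% = DMSO untreated cells without growth and 100% = 10 µM 1-NA-PP1 full growth; higher means more yeast growth rescued from 5-FOA killing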; conditions: S. cerevisiae cbk1-as DSE1-URA3 strain, 5-FOA growth OD615, 2 d; at 50 µM; stronger effect = higher value
[16] = H69AR cells + 2 uM doxorubicin, measured here: viability with 2 uM doxorubicin, stronger effect = lower value
[17] = H69AR cells, compound alone cytotoxicity

CCCCN(CC)CCCNC(=O)c1cc2c(=O)n(C)c3ccccc3c2n1C
inactive: Her2 level [2] 77% | viability [3] 76% | viability [4] 67.5% | viability [5] 70.1% | differential viability (reversal) ([6]; H69AR cells + 2 uM doxorubicin) -0.115% | inhibition [7] -2.05% | inhibition [8] -2% | growth inhibition [9] -8.88% | growth inhibition [10] -1.18% | viability increase [11] -7.73% | viability [12] 55.8% | viability [13] 54.6% | inhibition [14] -0.01% | RAM network inhibition [15] 1.02%
76%: viability [1]
70.2%: viability [6, 16]
70.1%: viability [6, 17]

CC(C)NC(=O)c1ccc2c(c1)nnn2C
94%: viability [1]
98.8%: viability [6, 16]
inactive: Her2 level [2] 84% | viability [3] 94% | viability [4] 87.6% | viability [5] 99.4% | differential viability (reversal) ([6]; H69AR cells + 2 uM doxorubicin) 0.56% | inhibition [7] -4.05% | inhibition [8] -4.92% | growth inhibition [9] -7.61% | growth inhibition [10] -12.3% | viability increase [11] 0.39% | viability [12] 106% | viability [13] 105% | inhibition [14] 2% | RAM network inhibition [15] 1.32%
99.4%: viability [6, 17]

CN1CCN(C(=O)c2ccc(CS(=O)(=O)c3c(Cl)cccc3Cl)o2)CC1
94.3%: viability [6, 17]
85.8%: viability [6, 16]
98.5%: viability [1]
inactive: Her2 level [2] 88.5% | viability [3] 98.5% | viability [4] 97.4% | viability [5] 94.3% | differential viability (reversal) ([6]; H69AR cells + 2 uM doxorubicin) 8.46% | inhibition [7] -2% | inhibition [8] -2.46% | growth inhibition [9] -7.05% | growth inhibition [10] -12% | viability increase [11] 0.72% | viability [12] 103% | viability [13] 96% | inhibition [14] 1.41% | RAM network inhibition [15] 0.22%

Cc1nnc(SCC(=O)Nc2c(Cl)cccc2Cl)[nH]c1=O
93.9%: viability [6, 17]
93.3%: viability [6, 16]
inactive: Her2 level [2] 101% | viability [3] 104% | viability [4] 99.1% | viability [5] 93.9% | differential viability (reversal) ([6]; H69AR cells + 2 uM doxorubicin) 0.52% | inhibition [7] -3.73% | inhibition [8] -2.17% | growth inhibition [9] -7.89% | growth inhibition [10] 7.47% | viability increase [11] 0.15% | viability [12] 98.7% | viability [13] 104% | inhibition [14] 1.54% | RAM network inhibition [15] 4.64%
104%: viability [1]

Cc1ccc(S(=O)(=O)N2CCC(C(=O)N3CCN(Cc4ccccc4)CC3)CC2)cc1
85.3%: viability [6, 17]
inactive: Her2 level [2] 91% | viability [3] 99% | viability [4] 100% | viability [5] 85.3% | differential viability (reversal) ([6]; H69AR cells + 2 uM doxorubicin) -15.4% | inhibition [7] -1.73% | inhibition [8] -0.33% | growth inhibition [9] -8.33% | growth inhibition [10] 0.335% | viability increase [11] 1.01% | viability [12] 90.5% | viability [13] 92.6% | inhibition [14] 2.2% | RAM network inhibition [15] 4.44%
101%: viability [6, 16]
99%: viability [1]

CC1=C(C(=O)Nc2cccnc2)C(c2ccc(C(C)C)cc2)n2ncnc2N1 (stereo unspecified)
inactive: Her2 level [2] 105% | viability [3] 89.5% | viability [4] 103% | viability [5] 97.8% | differential viability (reversal) ([6]; H69AR cells + 2 uM doxorubicin) 26.7% | inhibition [7] -2.13% | inhibition [8] -2.83% | growth inhibition [9] -9.26% | growth inhibition [10] -12.1% | viability increase [11] -3.03% | viability [12] 96.6% | viability [13] 102% | inhibition [14] 0.44% | RAM network inhibition [15] 1.4%
97.8%: viability [6, 17]
71.1%: viability [6, 16]
89.5%: viability [1]

O=C(NCCN1C(=O)C2C3C=CC(C3)C2C1=O)N1CCOCC1 (stereo unspecified)
inactive: Her2 level [2] 106% | viability [3] 89.5% | viability [4] 90.2% | viability [5] 93.7% | differential viability (reversal) ([6]; H69AR cells + 2 uM doxorubicin) 4.75% | inhibition [7] 0.67% | inhibition [8] -2.5% | growth inhibition [9] -8.54% | growth inhibition [10] 8.98% | viability increase [11] -1.43% | viability [12] 105% | viability [13] 94.9% | inhibition [14] 1.08% | RAM network inhibition [15] 0.73%
93.7%: viability [6, 17]
88.9%: viability [6, 16]
89.5%: viability [1]

CCOc1ccc(N(CC(=O)NCc2ccco2)S(=O)(=O)c2ccc(OC)c(OC)c2)cc1
83.7%: viability [6, 17]
inactive: Her2 level [2] 85% | viability [3] 79% | viability [4] 89.3% | viability [5] 83.7% | differential viability (reversal) ([6]; H69AR cells + 2 uM doxorubicin) 0.495% | inhibition [7] -3.51% | inhibition [8] -6.5% | growth inhibition [9] -3.81% | growth inhibition [10] -16.6% | viability increase [11] -4.63% | viability [12] 94.7% | viability [13] 90.4% | inhibition [14] 2.28% | RAM network inhibition [15] 2.74%
79%: viability [1]
83.2%: viability [6, 16]

O=C(Cn1nc(Cc2ccncc2)c2ccccc2c1=O)N1CCN(C(=O)c2ccco2)CC1
inactive: Her2 level [2] 110% | viability [3] 98.5% | viability [4] 85.6% | viability [5] 86% | differential viability (reversal) ([6]; H69AR cells + 2 uM doxorubicin) -8.19% | inhibition [7] -4.93% | inhibition [8] -4.5% | growth inhibition [9] -0.345% | growth inhibition [10] 9.88% | viability increase [11] -1.96% | viability [12] 106% | viability [13] 107% | inhibition [14] 1.01% | RAM network inhibition [15] 5.75%
86%: viability [6, 17]
98.5%: viability [1]
94.2%: viability [6, 16]

Cc1cc(C)cc(N2C(=O)CC(N3CCOCC3)C2=O)c1 (stereo unspecified)
92.2%: viability [6, 16]
inactive: Her2 level [2] 84% | viability [3] 104% | viability [4] 100% | viability [5] 191% | differential viability (reversal) ([6]; H69AR cells + 2 uM doxorubicin) 98.5% | inhibition [7] -1.89% | inhibition [8] 0.82% | growth inhibition [9] -9.16% | growth inhibition [10] -2.19% | viability increase [11] -0.95% | viability [12] 102% | viability [13] 92.5% | inhibition [14] 0.41% | RAM network inhibition [15] 0.87%
191%: viability [6, 17]
104%: viability [1]

N#CCCN1CCN(S(=O)(=O)c2ccc(S(=O)(=O)NC3CCCCC3)cc2)CC1
87.5%: viability [6, 16]
100%: viability [6, 17]
103%: viability [1]
inactive: Her2 level [2] 105% | viability [3] 103% | viability [4] 98.9% | viability [5] 100% | differential viability (reversal) ([6]; H69AR cells + 2 uM doxorubicin) 12.5% | inhibition [7] -2.69% | inhibition [8] 3.67% | growth inhibition [9] -1.9% | growth inhibition [10] -5.03% | viability increase [11] -0.74% | viability [12] 103% | viability [13] 97.8% | inhibition [14] 1.02% | RAM network inhibition [15] 5.92%

O=C(CCN1C(=O)c2ccccc2C1=O)NCCN1CCOCC1
95.3%: viability [6, 17]
inactive: Her2 level [2] 119% | viability [3] 105% | viability [4] 86.3% | viability [5] 95.3% | differential viability (reversal) ([6]; H69AR cells + 2 uM doxorubicin) -5.16% | inhibition [7] 1.95% | inhibition [8] -9.5% | growth inhibition [9] -11.9% | growth inhibition [10] -6.59% | viability increase [11] 0.61% | viability [12] 93.8% | viability [13] 104% | inhibition [14] 0.42% | RAM network inhibition [15] 2.35%
105%: viability [1]
101%: viability [6, 16]

COc1ccc(OC)c(C(C)NC=O)c1 (stereo unspecified)
99.5%: viability [6, 17]
inactive: Her2 level [2] 90.5% | viability [3] 89% | viability [4] 102% | viability [5] 99.5% | differential viability (reversal) ([6]; H69AR cells + 2 uM doxorubicin) 0.26% | inhibition [7] -6.89% | inhibition [8] -2.3% | growth inhibition [9] -9.25% | growth inhibition [10] -7.95% | viability increase [11] -0.64% | viability [12] 95.2% | viability [13] 105% | inhibition [14] 1.43% | RAM network inhibition [15] -0.21%
89%: viability [1]
99.2%: viability [6, 16]
